This excerpt belongs to a sample that is enriched for hits.
ROC1-CUL1 inh = inhibitors of human ROC1-CUL1 ubiquitin ligase activity; E3 ubiquitin-protein ligase RBX1 (Homo sapiens) + Cullin-1 (Homo sapiens), P62877+Q13616; in vitro K48 di-Ub FRET, acceptor:donor ratio, 45 min; inhibition, % at 10 µM; 140,000 tested, 0.6% active; in the data active = inhibition above about 25%
Target sequence (P62877 whole entry, looked up): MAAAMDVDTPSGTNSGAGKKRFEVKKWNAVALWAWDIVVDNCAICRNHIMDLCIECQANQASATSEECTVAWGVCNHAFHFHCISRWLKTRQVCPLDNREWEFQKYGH
Target sequence (Q13616 whole entry, looked up): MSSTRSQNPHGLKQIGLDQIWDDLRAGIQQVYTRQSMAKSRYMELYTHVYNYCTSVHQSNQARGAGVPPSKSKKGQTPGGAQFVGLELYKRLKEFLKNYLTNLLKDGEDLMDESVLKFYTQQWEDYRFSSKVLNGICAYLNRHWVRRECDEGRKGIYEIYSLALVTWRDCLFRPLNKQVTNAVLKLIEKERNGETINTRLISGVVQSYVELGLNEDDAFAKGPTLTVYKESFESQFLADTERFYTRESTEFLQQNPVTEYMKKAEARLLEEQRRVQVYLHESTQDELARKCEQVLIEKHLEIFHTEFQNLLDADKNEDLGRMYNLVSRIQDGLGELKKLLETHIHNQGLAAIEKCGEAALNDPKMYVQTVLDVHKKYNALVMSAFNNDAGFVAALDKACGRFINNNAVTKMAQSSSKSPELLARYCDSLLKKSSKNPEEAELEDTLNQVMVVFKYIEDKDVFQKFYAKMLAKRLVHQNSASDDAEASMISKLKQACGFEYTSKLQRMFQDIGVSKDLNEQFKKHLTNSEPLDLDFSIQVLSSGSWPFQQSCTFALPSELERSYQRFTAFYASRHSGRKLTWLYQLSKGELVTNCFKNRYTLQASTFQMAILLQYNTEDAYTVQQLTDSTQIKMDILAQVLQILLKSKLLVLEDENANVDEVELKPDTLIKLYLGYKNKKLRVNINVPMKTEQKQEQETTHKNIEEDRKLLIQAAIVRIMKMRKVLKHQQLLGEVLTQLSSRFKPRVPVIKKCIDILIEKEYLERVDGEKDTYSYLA
Of the large screens only hits and unclear results are named; the others gave an inactive call.

O=c1[nH]c2ccccc2c(=O)n1CCSc1ccccn1	none
COCCC(=O)N1CCc2c([nH]c3ccccc23)C1c1cc(F)ccc1F (centres undefined)	none
O=c1[nH]cccc1I	ROC1-CUL1 inh 66
O=[N+]([O-])c1ccc(N2CCCCC2)nc1	none
O=C(Nc1ccc(S(=O)(=O)Nc2ccc(Cl)nn2)cc1)c1ccc(COc2cc(Cl)ccc2Cl)o1	ROC1-CUL1 inh 35
Cc1cc(C)c(NC(=O)c2ccc(Cl)cc2)c(C)c1	none
CCN=C1CC=CC=C(C(=O)/C=C/c2ccccc2OCC)C1=O	none
c1ccc2cc(N3CCCCC3)ncc2c1	ROC1-CUL1 inh 65.0
O=C1Oc2ccccc2C(=O)C1Sc1ccc(Cl)cc1 (centres undefined)	none
Brc1cc(-c2ccnc(Br)c2)ccn1	none
Cc1ccccc1N=Cc1cc2c(cc1[N+](=O)[O-])OCO2	none
O=C(O)CSC1=C(SCC(=O)O)C(=O)C(SCC(=O)O)=C(SCC(=O)O)C1=O	ROC1-CUL1 inh 102.4
CCOc1cc(/C=C2\SC(=Nc3cccc(C(=O)O)c3)NC2=O)c(Br)cc1OCC(=O)Nc1ccc(C)cc1	ROC1-CUL1 inh 97
O=C(CCCOc1ccc(Cl)cc1Cl)NNc1ccc([N+](=O)[O-])cc1[N+](=O)[O-]	none
CCN1CCN(CCCNC(=O)c2ccc3c(c2)sc2nc(-c4ccc(C)cc4)cn23)CC1	none
NNC1=Nc2ccccc2Sc2ccc(Cl)cc21	none
CCN=C1CC=CC=C(C(=O)/C=C/c2cccc(Cl)c2Cl)C1=O	ROC1-CUL1 inh 38
Cc1c(C)n2c3c(=O)n(Cc4ccccc4)c(=O)n(C)c3nc2n1CCN(C)C	none
O=C1CCCN1CCCC(=O)N1CCCC(CCc2ccccc2F)C1 (centres undefined)	none
O=C(CCc1ccccc1)N/N=C/c1cccc(Cl)c1Cl	none
CC1=NN(c2ccc(C(=O)O)cc2)C(=O)/C1=C/c1cc(C(C)(C)C)c(O)c(C(C)(C)C)c1	none
CCCN1C(=O)C(C#N)=C(C)/C(=C\c2ccc(-c3ccccc3)o2)C1=O	none
C=CCC(=O)N(CCOC)CC1CCCN(C2Cc3ccccc3C2)C1 (centres undefined)	none
O=C(Nc1ccc(Cl)cc1C(=O)N1CCCCCC1)c1ccco1	none
Cc1oc(-c2ccsc2)nc1CN(C)C1CCOC1 (centres undefined)	none
O=C(Nc1ccccc1Br)C1CCN(C(=O)c2ccccc2F)CC1	none
Cc1cccc(NS(=O)(=O)c2ccc3c(c2)[C@H]2C=CC[C@H]2[C@@H](c2ccc(C(C)(C)C)cc2)N3)c1	none
O=C(Cc1ccc2c(c1)OCO2)NC1CCCN(C2CCCCCC2)C1 (centres undefined)	none
COC(=O)c1c(C)sc(-c2c(-c3ccc4c(c3)OCCO4)[nH]c3c2c(=O)[nH]c(=O)n3C)c1O	ROC1-CUL1 inh 27.3
Cc1nc(N2CCC(C(=O)NCc3ccc(N4CCOCC4)cc3)CC2)nc2ccc(C(C)C)cc12	none
Cc1cccc(/C=N/Nc2cc(N3CCCCC3)nc(N3CCCCC3)n2)c1	none
Cc1ccc(NC(=O)C2CCC2)cc1	none
N#CC1=C(c2ccccc2)CC(C(F)(F)F)=NC1=S	none
CCN=C1CC=CC=C(C(=O)/C=C/c2ccc(CC)cc2)C1=O	none
Cc1oc(-c2ccccc2)cc1C(=O)Nc1ccc(C(N)=O)cc1	none
COc1ccc(CNC(=O)N=C2CN(CC(C)C)C(=O)c3ccccc32)c(OC)c1	ROC1-CUL1 inh 28
CCC1CN(Cc2coc3ccccc3c2=O)Cc2cc(OC)ccc2O1 (centres undefined)	none
CCOC(=O)c1[nH]ncc1[C@@H]1C[C@H]2CN(c3cccc(OC)c3)C(=O)[C@]23CCCN13	none
O=C1C(=Cc2ccc(Sc3ccc(Cl)cc3)o2)C(=O)c2ccccc21	none
O=C1c2ccccc2-c2ncccc21	none
O=C(N/N=C/c1cc([N+](=O)[O-])ccc1O)c1cnccn1	none
COCCN1C(=O)/C(=C/c2ccc(Cl)cc2Cl)SC1=Nc1ccccc1	none
O=C(Oc1ccc(N2C(=O)CCC2=O)cc1)c1ccccc1	none
CC(CNC(=O)c1ccc(Cl)s1)NC(=O)c1ccc(Cl)s1 (centres undefined)	none
Cc1ccccc1COc1ccc(Cl)cc1/C=C1\C(=O)NN(c2ccccc2)C1=O	none
CN1C(=O)/C(=C/c2cccn2C(C)(C)C)C(=O)NC1=S	ROC1-CUL1 inh 87
COC(=O)c1ccccc1S(=O)(=O)n1ccnc1	none
Cc1ccccc1NC(=O)CN1C(=O)S/C(=C\c2ccc(-c3cc(C(=O)O)ccc3C)o2)C1=O	none
CN1C(=O)c2ccccc2C1(O)c1ccccc1 (centres undefined)	none
O=C1NN(c2ccc(Cl)c(Cl)c2)C(=O)/C1=C\c1c2ccccc2cc2ccccc12	none
CC(=O)N=C1C(=O)c2c(NC(C)=O)cccc2C(=O)C1Br (centres undefined)	ROC1-CUL1 inh 60.1
O=C(Cc1ccccc1)NNC(=O)C(F)(F)F	none
